This is a sample that favours compounds with a hit; in the whole collection about 11% have one here.
NS1 inh = qHTS Assay for Inhibitors of Influenza NS1 Protein Function | Potency, µM (top dose mostly 46.1 µM), inactives show top-dose activity, positive = more growth | 0.4% of 270,000 active | AID 2326, 2010; calls by dose curve; note: actives are rising curves; nearly all actives have a fitted effect of over 50% in size
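Read-out: OD600 growth recovery of NS1-expressing budding yeast. Cells grown overnight at 30C in -URA glucose medium, washed, resuspended and diluted 1:100 in 2% galactose assay medium, pH 6.0. Same strain lacking NS1 served as positive control.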
Pf growth 48h = Primary qHTS for delayed death inhibitors of the malarial parasite plastid, 48 hour incubation | P. falciparum luciferase growth in erythrocytes, 48 h | Potency, µM (series often up to 28.7 µM), inactives show at the highest dose activity change, negative = inhibition, usual class: inhibitors | 5.9% of 310,000 active; note: % is set by controls: 0 for no effect and ±100 for the full control effect
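A one-generation exposure of luciferase-tagged malaria parasites in RPMI 1640/Albumax erythrocyte culture, 37 C and 5% CO2. Inhibition is inferred from decreased luminescence after adding detection reagent.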
Pf growth 96h = Primary qHTS for delayed death inhibitors of the malarial parasite plastid, 96 hour incubation. P. falciparum luciferase reporter growth, 96 h. Potency, µM (highest dose often 28.7 µM), inactives show at the top dose activity change, negative = inhibition, most hits filed as inhibitors. 6.9% of 320,000 active; note: % is set by controls: 0 for no effect and ±100 for the full control effect
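Two-generation exposure (96 h) targets delayed-death phenotype. Reporter parasites carrying integrated firefly luciferase, in red cells at 2% hematocrit and 0.05% parasitemia final, kept at 37 C, 5% CO2; luminescence loss indicates inhibition.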
Vaccinia Venus = qHTS for Stage-Specific Inhibitors of Vaccinia Orthopoxvirus: Venus Reporter Primary qHTS; 0.46% of 330,000 active; AID 720580, 2013; Vaccinia virus Venus reporter expression, fluorescence; Potency, µM (highest dose often 36.5 µM), without a hit: top-dose activity change, negative = inhibition, actives largely listed as inhibitors; calls by dose curve; tested in A549 cells; note: % is set by controls: 0 for no effect and ±100 for the full control effect; nearly all actives have a fitted effect of over 30% in size
Vaccinia mCherry = qHTS for Stage-Specific Inhibitors of Vaccinia Orthopoxvirus: mCherry Reporter Primary qHTS. Vaccinia virus mCherry reporter infection, fluorescence. Potency, µM (doses to about 36.5 µM), for inactives: at the top dose activity change, negative = inhibition, hits mostly inhibitors. 0.63% of 310,000 active; calls by dose curve; tested in A549 cells; note: % is set by controls: 0 for no effect and ±100 for the full control effect; nearly all actives have a fitted effect of over 35% in size
HCV inh = qHTS Assay for Inhibitors of Hepatitis C Virus (HCV); Huh7.5.1 HCVcc-Cre infection, luciferase reporter, 44 h; Potency, µM (titrated, usually from 41.8 µM), for inactives: at the top dose activity change, negative = inhibition, actives largely listed as inhibitors; 3.4% of 340,000 active; AID 651820, 2012; note: % is set by controls: 0 for no effect and ±100 for the full control effect
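1,000 cells/well; 4 h culture; + compound; + HCVcc-Cre (~0.5 moi); 44 h; luciferase substrate, RT 15 min; read 15 sec.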
The depositor's hits bear a star; i = inactive; u = inconclusive; x = no result shown; [ ] = dose if it differs, or a comment. Unless noted, calls come from the whole dose curve; as a rule, active = well fitted inhibition curve with a large enough effect; inconclusive = small, poorly fitted or top-dose-only effect, or another doubt; inactive = no such curve, though single readings can be large or run the other way. Potency is the fitted concentration of half-maximal effect.

SMILES | NS1 inh | Pf growth 48h | Pf growth 96h | Vaccinia Venus | Vaccinia mCherry | HCV inh
COc1c(C(=O)Nc2nccs2)ccc2ccccc12 | -3.7% | 119.9% | 467.0% | x | x | -5.4%
CCOc1ccc2nc(N3CCCCCC3)sc2c1 | -25.5% | 210.8% | u | x | x | -7.7%
CCN(CC)CCCNc1nc(N)c([N+](=O)[O-])c(N2CCCCCC2)n1 | -4.5% | -6.3% | 2.94µM* | -8.7% | u | -1.1%
CCCc1ccc(C(=O)NNC(=O)c2ccc(Br)cc2)cc1 | 13.4% | -1.5% | -7.7% | -4.0% | -14.7% | -5.1%
COC(=O)CC(=O)CSc1nc(C)cc(C)c1C#N | 12.1% | 20.5% | 8.28µM* | -16.6% | -20.2% | 4.3%
CC1Nc2ncnc(N3CCN(c4ccccn4)CC3)c2N(Cc2ccccc2)C1=O (stereo unspecified) | x | 11.7µM* | 2.62µM* | -28.7% | -0.5% | 32.8%
Cc1nc2ccccc2n1/N=C/c1ccc([N+](=O)[O-])o1 | x | x | x | 11.2µM* | 7.94µM* | 10µM*
O=S(=O)(c1cccs1)N1CN(Cc2ccc(Cl)cc2)c2nc3ccccc3nc21 | -3.3% | u | u | -17.9% | i | -0.8%
CC(C)Cn1c(N)c(C(=O)COC(=O)Cc2cccs2)c(=O)n(C)c1=O | 6.7% | 16.8% | 31.5% | -8.1% | -17.3% | 2.9%
O=C(CSc1nc2ccccc2o1)Nc1ccc(N2CCOCC2)c(Cl)c1 | -62.7% | 136.1% | x | -13.4% | -27.0% | u
Cc1cc(Cl)ccc1C1=CC(=O)C[C@H](c2ccc(F)cc2)C1 | x | u | u | -13.1% | i | 4.9%[8.37 µM]
Cc1cccc2cc(C(c3nnnn3CC3CCCO3)N3CCCc4ccccc43)c(=O)[nH]c12 (stereo unspecified) | 0.0% | 9.28µM* | -18.7% | x | x | -8.0%
CCCCS(=O)CC(CS(=O)CCCC)OC(=O)c1ccccc1 (stereo unspecified) | -2.6% | 3.3% | 6.57µM* | x | x | 6.1%
O=C(CN1CCN(c2ncccn2)CC1)N1CCc2ccccc21 | 4.0% | 20.1% | -15.4% | x | x | 4.1%
CC1=Nc2ccc(Br)cc2C(c2ccccc2)N1CC(=O)NN (stereo unspecified) | x | u | 7.9% | x | x | 16.1%
CCCN(CCC)CCCNC(=S)Nc1ccc2nc(N3CCN(CC)CC3)cc(C)c2c1 | 7.0% | 4.15µM* | -27.0% | x | x | u
Cc1cccc(CCNS(=O)(=O)c2cc3c(cc2C)NC(=O)CO3)c1 | 13.7% | 17.4% | 9.28µM* | -6.4% | 14.7% | -25.0%
CN(c1ccc(C(=O)Nc2ccc(Cl)cn2)cc1)S(=O)(=O)c1ccccc1 | -48.3% | -12.9% | -27.2% | x | x | 11.2µM*
Cc1nnc(NC(=O)C(C)Sc2nnc(-c3ccco3)n2C)s1 (stereo unspecified) | 24.6% | -12.3% | -18.4% | 5.1% | -8.8% | 1.6%
Cc1cc(OCc2cc(C(=O)NCCN3CCCCC3CO)no2)cc(C)c1Cl (stereo unspecified) | 4.3% | 7.5% | u | u | -14.2% | 8.91µM*
COCCn1c(-c2ccc(Br)cc2)nc2oc3cc(OC)ccc3c(=O)c2c1=O | -33.4% | 8.28µM* | u | x | x | -0.6%
Cc1cc(C)n2c(Nc3ccc4c(c3)OCCO4)c(-c3ccc(C)o3)nc2n1 | 4.4% | x | 5.86µM* | -24.9% | u | -10.7%
COc1ccc(CC(=O)NNC(=O)c2ccoc2C)cc1OC | 23.5% | 7.8% | 53.5% | x | x | 9.8%
Cc1ccsc1/C=N/NC(=S)NCCc1ccccc1 | x | 13.9% | 0.2% | -1.8% | -14.3% | 7.4%
CCC1=C(OC(=O)N(CC)CC)N2C(=O)OC(=NCCc3c[nH]c4ccccc34)[C@]2(Cc2ccccc2)[C@H]2C1=CC[C@H]1C(=O)N(c3ccccc3)C(=O)[C@H]12 | 8.6% | 13.1µM* | u | -23.7% | -2.9% | -26.9%
SMILES | NS1 inh | Pf growth 48h | Pf growth 96h | Vaccinia Venus | Vaccinia mCherry | HCV inh
CCN(CC1CCCN(CCc2cccc(F)c2)C1)C(=O)c1cc2ccccc2o1 (stereo unspecified) | 1.1% | u | 80.3% | u | -25.3% | u
C=CCn1c(O)c(N=NC(=O)OCC)c2ccccc21 | -8.7% | 22.4% | 30.5% | -12.4% | -27.8% | -3.9%
Nc1cccc(-n2nnnc2CN2CCOCC2)c1 | 6.9% | -0.1% | 10.4µM* | -2.1% | -9.1% | 12.7%
CCOC(=O)c1[nH]c2c(c1C)C(=O)CC(c1ccc(OCC)c(OC)c1)C2 (stereo unspecified) | -5.8% | x | -5.2% | -33.4% | x | u
Clc1ccc(OCCN2CCN(c3ncnc4sccc34)CC2)cc1 | -26.1% | 95.2% | u | x | x | 0.316µM*
COc1ccc(-c2cc(C(=O)N3CCCCC3)no2)cc1OC | -3.5% | 105.0% | -3.6% | x | x | 16.5%
O=c1cc(-c2ccccc2Cl)oc2c(NS(=O)(=O)c3ccccc3C(F)(F)F)ccc(O)c12 | -1.0% | u | u | -25.7% | u | 7.0%
Cc1cc(C)cc(NC(=O)C(Sc2ncnc3ccccc23)c2ccccc2)c1 (stereo unspecified) | u | 11.7µM* | 3.29µM* | -4.8% | -16.3% | -12.0%
O=C(O)[C@H]1CCCN1C(=O)c1ccccc1N1C(=O)[C@@H]2Cc3c([nH]c4ccccc34)C(c3cccc(Cl)c3)N2C1=O (stereo partly specified) | u | u | u | -5.6% | -4.5% | -1.6%
CC1C/C(=N\NC(=S)NC(C)C)CC(C)(C)C1 (stereo unspecified) | -4.0% | x | 2.94µM* | -8.5% | -18.8% | 14.7%
Oc1ccc(/C=N/n2cc(-c3ccccc3)[nH]c2=S)cc1 | x | u | u | x | x | -26.3%
Cc1cccc(NC(=O)c2cc(-c3ccc(C)s3)nc3ccccc23)n1 | 20.3% | 10.4µM* | 36.2% | -10.8% | -25.3% | u
COc1ccc(C(=O)Cn2nc(CNc3ccc(Br)cc3)[n+]3c2CCCCC3)cc1 | x | 1.04µM* | 1.85µM* | -7.9% | -5.9% | -2.0%
COCCn1nnnc1CN(CCc1ccccc1)Cc1cc2ccc(C)cc2[nH]c1=O | -13.3% | u | 10.4µM* | -8.4% | x | -0.4%
O=C(N/N=C\c1cccs1)c1sccc1-n1cccc1 | x | u | 13.1µM* | -2.0% | -9.3% | -25.7%
O=C(Nc1ccccc1)c1ccc(N2CCN(c3ccccn3)CC2)c(S(=O)(=O)N2CCOCC2)c1 | -6.9% | x | 3.7µM* | x | x | -7.3%
O=S(=O)(Nc1ccc(N2CCCCC2)cc1)c1ccc(F)cc1 | -8.3% | -8.4% | u | x | x | -20.6%
